{"source": "the supplement of paper PMC8728848", "assay_in_all_cases": "glycan array binding signal (z-score within array); higher = stronger binding", "details_in_all_cases": "glycan notation: IUPAC condensed, linker removed", "key": {"[1]": {"target": "Fuc(a1-2)Gal(b1-3)GalNAc(b1-4)[Neu5Ac(a2-3)]Gal(b1-4)Glc", "procedure,_shortened": "(§1)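 From the Consortium for Functional Glycomics database, 3228 arrays were curated, keeping only those whose protein sequence was available. Binding is given as a within-array Z-score averaged across arrays sharing a protein sequence and across linkers. Negative Z-scores can be read as non-binding.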"}, "[2]": {"target": "Fuc(a1-2)Gal(b1-3)GlcNAc(b1-3)[Neu5Ac(a2-6)Gal(b1-4)GlcNAc(b1-6)]Gal(b1-4)Glc", "procedure,_shortened": "as §1"}, "[3]": {"target": "Fuc(a1-2)Gal(b1-4)GlcNAc(b1-3)Gal(b1-4)GlcNAc(b1-2)Man(a1-3)[Fuc(a1-2)Gal(b1-4)GlcNAc(b1-3)Gal(b1-4)GlcNAc(b1-2)Man(a1-6)]Man(b1-4)GlcNAc(b1-4)GlcNAc", "procedure,_shortened": "as §1"}, "[4]": {"target": "Fuc(a1-2)Gal(b1-4)[Fuc(a1-3)]GlcNAc(b1-3)Gal(b1-4)[Fuc(a1-3)]GlcNAc", "procedure,_shortened": "as §1"}, "[5]": {"target": "Fuc(a1-2)Gal3S(b1-4)GlcNAc", "procedure,_shortened": "as §1"}, "[6]": {"target": "Fuc(a1-2)[Gal(a1-3)]Gal(b1-4)GlcNAc(b1-3)[Fuc(a1-2)[Gal(a1-3)]Gal(b1-4)GlcNAc(b1-6)]GalNAc", "procedure,_shortened": "as §1"}, "[7]": {"target": "Fuc(a1-2)[GalNAc(a1-3)]Gal(b1-3)GalNAc(a1-3)[Fuc(a1-2)]Gal(b1-4)GlcNAc", "procedure,_shortened": "as §1"}, "[8]": {"target": "Fuc(a1-2)[GalNAc(a1-3)]Gal(b1-3)GlcNAc(b1-6)GalNAc", "procedure,_shortened": "as §1"}, "[9]": {"target": "Fuc(a1-3)[Gal(b1-4)]GlcNAc(b1-6)GalNAc", "procedure,_shortened": "as §1"}, "[10]": {"target": "Fuc(a1-3)[Gal3S(b1-4)]GlcNAc6S", "procedure,_shortened": "as §1"}, "Fuc(a1-4)GlcNAc": {"target": "Fuc(a1-4)GlcNAc", "procedure,_shortened": "as §1"}, "[11]": {"target": "Gal(a1-3)[Gal(a1-4)]Gal(b1-4)GlcNAc", "procedure,_shortened": "as §1"}, "Gal(a1-4)Gal(b1-4)GlcNAc": {"target": "Gal(a1-4)Gal(b1-4)GlcNAc", "procedure,_shortened": "as §1"}, "Gal(b1-3)GlcNAc": {"target": "Gal(b1-3)GlcNAc", "procedure,_shortened": "as §1"}, "[12]": {"target": "Gal(b1-3)GlcNAc(a1-3)Gal(b1-4)GlcNAc", "procedure,_shortened": "as §1"}, "[13]": {"target": "Gal(b1-3)GlcNAc(b1-2)Man(a1-3)[Gal(b1-3)GlcNAc(b1-2)Man(a1-6)]Man(b1-4)GlcNAc(b1-4)GlcNAc", "procedure,_shortened": "as §1"}, "[14]": {"target": "Gal(b1-3)GlcNAc(b1-3)Gal(b1-4)GlcNAc(b1-3)Gal(b1-4)GlcNAc(b1-2)[Gal(b1-3)GlcNAc(b1-3)Gal(b1-4)GlcNAc(b1-3)Gal(b1-4)GlcNAc(b1-6)]Man(a1-6)[Gal(b1-3)GlcNAc(b1-3)Gal(b1-4)GlcNAc(b1-3)Gal(b1-4)GlcNAc(b1-2)Man(a1-3)]Man(b1-4)GlcNAc(b1-4)[Fuc(a1-6)]GlcNAc", "procedure,_shortened": "as §1"}, "[15]": {"target": "Gal(b1-4)GlcNAc(b1-2)Man(a1-3)Man(b1-4)GlcNAc(b1-4)GlcNAc", "procedure,_shortened": "as §1"}, "[16]": {"target": "Gal(b1-4)GlcNAc(b1-2)Man(a1-6)[GlcNAc(b1-2)Man(a1-3)]Man(b1-4)GlcNAc(b1-4)GlcNAc", "procedure,_shortened": "as §1"}, "[17]": {"target": "Gal(b1-4)GlcNAc(b1-3)Gal(b1-4)GlcNAc(b1-2)Man(a1-3)[Gal(b1-4)GlcNAc(b1-3)Gal(b1-4)GlcNAc(b1-2)Man(a1-6)]Man(b1-4)GlcNAc(b1-4)[Fuc(a1-6)]GlcNAc", "procedure,_shortened": "as §1"}, "[18]": {"target": "Gal(b1-4)GlcNAc(b1-3)Gal(b1-4)GlcNAc(b1-3)Gal(b1-4)GlcNAc(b1-2)Man(a1-3)[Gal(b1-4)GlcNAc(b1-3)Gal(b1-4)GlcNAc(b1-3)Gal(b1-4)GlcNAc(b1-2)Man(a1-6)]Man(b1-4)GlcNAc(b1-4)GlcNAc", "procedure,_shortened": "as §1"}, "[19]": {"target": "Gal(b1-4)GlcNAc(b1-3)Gal(b1-4)GlcNAc(b1-3)Gal(b1-4)GlcNAc(b1-3)Gal(b1-4)GlcNAc(b1-2)Man(a1-3)[Gal(b1-4)GlcNAc(b1-3)Gal(b1-4)GlcNAc(b1-3)Gal(b1-4)GlcNAc(b1-3)Gal(b1-4)GlcNAc(b1-2)Man(a1-6)]Man(b1-4)GlcNAc(b1-4)GlcNAc", "procedure,_shortened": "as §1"}, "[20]": {"target": "Gal(b1-4)GlcNAc(b1-3)Gal(b1-4)GlcNAc(b1-3)Gal(b1-4)GlcNAc(b1-3)Gal(b1-4)GlcNAc(b1-2)[Gal(b1-4)GlcNAc(b1-3)Gal(b1-4)GlcNAc(b1-3)Gal(b1-4)GlcNAc(b1-3)Gal(b1-4)GlcNAc(b1-6)]Man(a1-6)[Gal(b1-4)GlcNAc(b1-3)Gal(b1-4)GlcNAc(b1-3)Gal(b1-4)GlcNAc(b1-3)Gal(b1-4)GlcNAc(b1-2)Man(a1-3)]Man(b1-4)GlcNAc(b1-4)[Fuc(a1-6)]GlcNAc", "procedure,_shortened": "as §1"}, "[21]": {"target": "Gal(b1-4)GlcNAc(b1-3)Gal(b1-4)GlcNAc(b1-3)Gal(b1-4)GlcNAc(b1-3)Gal(b1-4)GlcNAc(b1-3)Gal(b1-4)GlcNAc(b1-2)Man(a1-3)[Gal(b1-4)GlcNAc(b1-3)Gal(b1-4)GlcNAc(b1-3)Gal(b1-4)GlcNAc(b1-3)Gal(b1-4)GlcNAc(b1-3)Gal(b1-4)GlcNAc(b1-2)Man(a1-6)]Man(b1-4)GlcNAc(b1-4)GlcNAc", "procedure,_shortened": "as §1"}, "[22]": {"target": "Gal(b1-4)GlcNAc(b1-3)Gal(b1-4)GlcNAc(b1-3)Gal(b1-4)GlcNAc(b1-3)Gal(b1-4)GlcNAc(b1-3)Gal(b1-4)GlcNAc(b1-2)[Gal(b1-4)GlcNAc(b1-3)Gal(b1-4)GlcNAc(b1-3)Gal(b1-4)GlcNAc(b1-3)Gal(b1-4)GlcNAc(b1-3)Gal(b1-4)GlcNAc(b1-6)]Man(a1-6)[Gal(b1-4)GlcNAc(b1-3)Gal(b1-4)GlcNAc(b1-3)Gal(b1-4)GlcNAc(b1-3)Gal(b1-4)GlcNAc(b1-3)Gal(b1-4)GlcNAc(b1-2)Man(a1-3)]Man(b1-4)GlcNAc(b1-4)[Fuc(a1-6)]GlcNAc", "procedure,_shortened": "as §1"}, "[23]": {"target": "Gal(b1-4)GlcNAc(b1-6)GalNAc", "procedure,_shortened": "as §1"}, "Gal3S(b1-3)GlcNAc": {"target": "Gal3S(b1-3)GlcNAc", "procedure,_shortened": "as §1"}, "[24]": {"target": "Gal3S(b1-4)[Fuc(a1-3)]GlcNAc", "procedure,_shortened": "as §1"}, "[25]": {"target": "GalNAc3S(b1-4)[Fuc(a1-3)]GlcNAc", "procedure,_shortened": "as §1"}, "[26]": {"target": "GlcNAc(b1-3)Gal(b1-4)GlcNAc(b1-3)Gal(b1-4)GlcNAc(b1-3)Gal(b1-4)GlcNAc(b1-3)Gal(b1-4)GlcNAc(b1-2)Man(a1-3)[GlcNAc(b1-3)Gal(b1-4)GlcNAc(b1-3)Gal(b1-4)GlcNAc(b1-3)Gal(b1-4)GlcNAc(b1-3)Gal(b1-4)GlcNAc(b1-2)Man(a1-6)]Man(b1-4)GlcNAc(b1-4)[Fuc(a1-6)]GlcNAc", "procedure,_shortened": "as §1"}}, "note": "Shown is part of a subset that was picked to be rich in the strongest signals."}
{"binder": "PX14343A-bvu-539-29-539 (Bacteroides vulgatus) (protein) DSLTESSSNTFWQTPDDALMALASCYDALQSNQLYNSDQYSLGPLYMDCISDNGGHFNWSGWMEGYDMAMGIHTPSSSIIGSYWKDCYEVISRCNVLIANIDRVDMDASQKAIYQAEAKTIRALMYINLTMTYQDVPFLTAPLTIDEAECEKTDRAAIVAHVMTDLQDAAEVLPQNASSRGHITKGAALSLLGRVALYNEKWDDAIAAYKQVQGLGYSLDPSYAKLFTQSGETSPEIIFAVRYEGPGMSEGAAFNAHWNTPLEAMNGTIDLADAYYCKDGKPTTDTKIAELNGGGGLDVSKPNPAHFENRDPRLYSTLFVPGMLWNGKGGIDTSASNPYANVYGGAAASLSTVYVYKYFDPTDTSNSWDNGQDFYVVRYAEVLLSLAEAMVQKGGYVYSDVTALVNEVRQRADVNMPTVEEVEGTSLSKDELLEVIKHERRVELAFEGLRLFDLYRWKELDKAVANIENERTMYGLAYEARKFNGERDYVWPLPTAELDTNKKLVQHDLWK", "values": [{"measurement": "glycan array binding signal (z-score)", "setting": "[1]", "value": -0.271}, {"measurement": "glycan array binding signal (z-score)", "setting": "[2]", "value": -0.213}, {"measurement": "glycan array binding signal (z-score)", "setting": "[3]", "value": 8.08}, {"measurement": "glycan array binding signal (z-score)", "setting": "[4]", "value": -0.083}, {"measurement": "glycan array binding signal (z-score)", "setting": "[5]", "value": -0.406}, {"measurement": "glycan array binding signal (z-score)", "setting": "[6]", "value": 7.49}, {"measurement": "glycan array binding signal (z-score)", "setting": "[7]", "value": 0.132}, {"measurement": "glycan array binding signal (z-score)", "setting": "[8]", "value": -0.292}, {"measurement": "glycan array binding signal (z-score)", "setting": "[9]", "value": -0.298}, {"measurement": "glycan array binding signal (z-score)", "setting": "[10]", "value": -0.338}, {"measurement": "glycan array binding signal (z-score)", "setting": "Fuc(a1-4)GlcNAc", "value": -0.448}, {"measurement": "glycan array binding signal (z-score)", "setting": "[11]", "value": 6.76}, {"measurement": "glycan array binding signal (z-score)", "setting": "Gal(a1-4)Gal(b1-4)GlcNAc", "value": -0.281}, {"measurement": "glycan array binding signal (z-score)", "setting": "Gal(b1-3)GlcNAc", "value": -0.258}, {"measurement": "glycan array binding signal (z-score)", "setting": "[12]", "value": -0.396}, {"measurement": "glycan array binding signal (z-score)", "setting": "[13]", "value": 0.765}, {"measurement": "glycan array binding signal (z-score)", "setting": "[14]", "value": 4.27}, {"measurement": "glycan array binding signal (z-score)", "setting": "[15]", "value": 8.02}, {"measurement": "glycan array binding signal (z-score)", "setting": "[16]", "value": -0.116}, {"measurement": "glycan array binding signal (z-score)", "setting": "[17]", "value": 0.489}, {"measurement": "glycan array binding signal (z-score)", "setting": "[18]", "value": 1.35}, {"measurement": "glycan array binding signal (z-score)", "setting": "[19]", "value": 6.18}, {"measurement": "glycan array binding signal (z-score)", "setting": "[20]", "value": 3.38}, {"measurement": "glycan array binding signal (z-score)", "setting": "[21]", "value": 2.78}, {"measurement": "glycan array binding signal (z-score)", "setting": "[22]", "value": 9.28}, {"measurement": "glycan array binding signal (z-score)", "setting": "[23]", "value": -0.291}, {"measurement": "glycan array binding signal (z-score)", "setting": "Gal3S(b1-3)GlcNAc", "value": -0.038}, {"measurement": "glycan array binding signal (z-score)", "setting": "[24]", "value": -0.121}, {"measurement": "glycan array binding signal (z-score)", "setting": "[25]", "value": -0.399}, {"measurement": "glycan array binding signal (z-score)", "setting": "[26]", "value": 0.355}]}
